From PubChem BioAssay (NCATS)
Inconclusive results are not listed. Entries that show only a call come without a potency. Values without a mark were called inactive. The source made the active and inactive calls. Calls follow the shape of the dose curve; as a rule, active = well fitted curve in the direction sought with a large enough effect; inconclusive = small, poorly fitted or top-dose-only effect, or another doubt; inactive = no such curve, though single readings can be large; an effect the other way counts as inactive or inconclusive. Where a SMILES comes first, the peptide text is derived from it. [ ]: non-standard residue; d: D form. The star is where a group is joined. Fmoc = O=C(OCC1c2ccccc2-c2ccccc21)*; AMC = Cc1cc(=O)oc2cc(N*)ccc12; Cha = N[CH](CC1CCCCC1)C(=O)O; Nle = CCCC[C@H](N)C(=O)O

Key:
[1] = system: Zika virus NS2B-NS3 protease; test: Primary screen GU AMC qHTS for Zika virus inhibitors (AID 1347154); also: nearly all actives have a fitted effect of over 70% in size
In short: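 Fluorogenic AMC-substrate cleavage by noncovalent NS2B-NS3 protease complex (25 nM, pH 8.0 Tris buffer with Tween 20) followed for 15 minutes at room temperature (~20% conversion). Percent inhibition from ex340/em450 signal change, fitted by 4-parameter Hill equation.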

[2] = Primary qHTS for small molecule stabilizers of the endoplasmic reticulum resident proteome: Secreted ER Calcium Modulated Protein (SERCaMP) assay (AID 1508630)
In short: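 The SH-SY5Y reporter protocol was run at 3 concentrations up to 38.3 uM (primary) or 11 concentrations (follow-up): 16 h compound, 100 nM thapsigargin for 4 h, then extracellular luciferase luminescence.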
Potency is read from the fitted curve at half-maximal effect.

Compound | activity change, negative = inhibition [1] | activity change, negative = inhibition [2] | Potency [1] | Potency [2]
CCCCC[C@H](O)CC[C@H]1[C@H](O)CC(=O)[C@@H]1CCCCCCC(=O)O | 15.4% [at 6.83 µM] | -15% [at 3.88 µM] |  | 
CCCCCCCCCCCCCCC[C@@H](O)[C@H](CO)NC(C)=O | 7.2% [at 6.83 µM] | -11.4% [at 3.88 µM] |  | 
H-LVVYPWTQR-OH | 5.8% [at 6.83 µM] | 18.2% [at 3.88 µM] |  | 
C[N+]1(Cc2ccccc2)CCC(C(=O)OCC2CCCC2)CC1 (centres undefined) |  |  | inactive | inactive
CC(C)[C@H](O)CC[C@@H](C)C1CC[C@H]2C3CC=C4C[C@@H](O)CC[C@]4(C)C3CC[C@]12C (some centres undefined) |  |  | inactive | inactive
COc1ccc(CCNC(=O)C(=O)c2c[nH]c3ccccc23)cc1 |  |  | inactive | inactive
Cc1[nH]c(/C=C2/C(=O)Nc3ccc(S(=O)(=O)Cc4c(Cl)cccc4Cl)cc32)c(C)c1C(=O)N1CCCC1CN1CCCC1 (centres undefined) |  |  | inactive | inactive
N[C@](CC1c2ccccc2Oc2ccccc21)(C(=O)O)[C@H]1C[C@@H]1C(=O)O |  |  | inactive | inactive
CCCCCCCCCCCCC/C=C/[C@@H](O)[C@H](CO)NC(C)=O | 16.6% [at 6.83 µM] | 1.43% [at 3.88 µM] |  | 
CCCC[C@@H](C=O)NC(=O)[C@H](CC(C)C)NC(=O)[C@H](CC(C)C)NC(C)=O (Ac-Leu-Leu-[Nle]-aldehyde) |  |  | inactive | inactive
COC(=O)/C=C/c1ccc(C(=O)NCC(=O)N[C@@H](CCC(=O)OC)C(=O)N[C@@H](CC(C)C)C(N)=O)cc1 |  |  | inactive | inactive
CCCCC[C@H](O)/C=C/C=C\C=C\C=C\[C@@H](O)[C@@H](O)CCCC(=O)O | 15% [at 0.59 µM] | 7.52% [at 0.478 µM] |  | 
CCCCC[C@H](O)/C=C/C=C\CCCCCCCC(=O)O |  |  | inactive | inactive
COc1ccc2[nH]cc(CCO)c2c1 |  |  | inactive | inactive
C[C@H](CC[C@@H]1OC1(C)C)C1CC[C@H]2[C@@H]3CC=C4C[C@@H](O)CC[C@]4(C)[C@H]3CC[C@]12C (some centres undefined) |  |  | inactive | inactive
CCCCCCCCCCCCCC(=O)N[C@H](C)[C@@H](O)c1ccccc1 | 6.45% [at 6.83 µM] | -4.17% [at 3.88 µM] |  | 
CC1CCC(C(C)C)C(P(=O)(c2ccccc2)c2ccccc2)C1 (centres undefined) |  |  | inactive | inactive
c1ccc2[nH]c(NCCCc3cnc[nH]3)nc2c1 |  |  | inactive | inactive
CCCCCCCCCCCCC/C=C/[C@@H](O)[C@H](CO)NC(=O)CCCCCCC | 11.7% [at 6.83 µM] | 18.1% [at 3.88 µM] |  | 
CCCCCCCCCCOCCC(=O)O | 12.5% [at 6.83 µM] | -6.7% [at 3.88 µM] |  | 
C=C1CC[C@H](O)C/C1=C/C=C1\CCC[C@]2(C)C([C@H](C)CCCC(C)(C)O)CC[C@@H]12 (some centres undefined) |  |  | inactive | inactive
O=[N+]([O-])c1ccc(CSc2ncnc3c2ncn3C2OC(CO)C(O)C2O)cc1 (centres undefined) |  |  | inactive | inactive
O=C(Nc1ccccc1)C12CC1/C(=N\O)c1ccccc1O2 (centres undefined) |  |  | inactive | inactive
CCCCC/C=C\C\C=C/C=C/C=C/[C@@H](SCC(NC(C)=O)C(=O)O)[C@@H](O)CCCC(=O)O (some centres undefined) | 13.7% [at 0.59 µM] | -5.72% [at 0.478 µM] |  | 
COc1ccc(-n2[nH]c3c4c(ncc3c2=O)CCCCC4)cc1 |  |  | inactive | inactive
CC1=C(/C=C/C(C)=C\C=C\C(C)=C\C(=O)O)C(C)(C)CCC1 |  |  | inactive | inactive

Compound | activity change, negative = inhibition [1] | activity change, negative = inhibition [2] | Potency [1] | Potency [2]
C=NCc1cc2c(OC[C@@H](O)CNC(C)(C)C)cccc2[nH]1 |  |  | inactive | inactive
CC1(C)Oc2ccc(C#N)cc2[C@@H](OC2=CC(=O)CC2)[C@@H]1O |  |  | inactive | inactive
CC1=C(/C=C/C(C)=C/C=C/C(C)=C/C(=O)O)C(C)(C)CCC1O (centres undefined) |  |  | inactive | inactive
Oc1ccc(-c2c(-c3ccccc3)nn3c(C(F)(F)F)cc(C(F)(F)F)nc23)cc1 |  |  | inactive | inactive
COc1ccc(/C=C/C(=O)CC(=O)/C=C/c2cccc(O)c2OC)cc1O |  |  | inactive | inactive
CCCCC/C=C\C\C=C/C=C/C=C/[C@@H](SC[C@H](N)C(=O)O)[C@@H](O)CCCC(=O)O | 5.9% [at 0.59 µM] | -5.61% [at 0.478 µM] |  | 
C[C@H](CCC(=O)NCCS(=O)(=O)O)C1CC[C@H]2C3CC[C@@H]4C[C@H](O)CC[C@]4(C)C3C[C@H](O)[C@]12C (some centres undefined) |  |  | inactive | inactive
NC(C(=O)O)c1cc(O)cc(O)c1 (centres undefined) |  |  | inactive | inactive
CCCCC[C@H](O)/C=C/[C@@H]1[C@@H](C/C=C\CCCC(=O)O)[C@@H](O)C[C@@H]1O | 11.6% [at 6.83 µM] | -25.7% [at 3.88 µM] |  | 
CCC1Cc2cc(O)ccc2C2=C1c1ccc(O)cc1CC2CC (centres undefined) |  |  | 3.77 µM (active) | inactive
CC(C)n1nnc2cc(C(=O)O)ccc21 |  |  | inactive | inactive
CCCCCCCCCCCCCCCCCCOC[C@H](COP(=O)([O-])OCC[N+](C)(C)C)OC(C)=O | 10.6% [at 6.83 µM] | 33.9% [at 3.88 µM] |  | 
Nc1c(S(=O)(=O)O)cc(Nc2ccc(Cl)cc2)c2c1C(=O)c1ccccc1C2=O |  |  | inactive | inactive
CN(C)C(=O)n1nnnc1Cc1ccc(-c2ccccc2)cc1 |  |  | inactive | inactive
N[C@@H](Cn1c2c(c(=O)[nH]c1=O)CCC2)C(=O)O |  |  | inactive | inactive
N[C@H](C(=O)O)C1C(C(=O)O)C1C(=O)O (some centres undefined) |  |  | inactive | inactive
Nc1ncc2[nH]cnc2n1 |  |  | inactive | inactive
C[C@@H](N)CCCP(=O)(O)O |  |  | inactive | inactive
C=C1/C(=C\C=C2/CCC[C@]3(C)C([C@H](C)CCCC(C)(C)O)CC[C@@H]23)C[C@@H](O)C[C@@H]1O (some centres undefined) | 14.5% [at 6.83 µM] | -19.4% [at 3.88 µM] |  | 
CCCCCCOC(=O)C1(O)CC2OC1(C)n1c3ccccc3c3c4c(c5c6ccccc6n2c5c31)C(=O)NC4 (centres undefined) | 19.5% [at 4.99 µM] | -23% [at 3.88 µM] |  | 
O=c1ncccn1[C@@H]1O[C@H](CO)C(O)[C@@H]1O (some centres undefined) |  |  | inactive | inactive
CC1c2ccccc2CN1CC1=NCCN1 (centres undefined) |  |  | inactive | inactive
Cc1cc(=O)oc2cc(NC(=O)C(CCCCN)NC(=O)C(CC3CCCCC3)NC(=O)OCC3c4ccccc4-c4ccccc43)ccc12 (centres undefined) (Fmoc-[Cha]-Lys-{AMC}; configuration not given here) |  |  | 18.9 µM (active) | inactive
Nc1cc(N2CCCCC2)nc(N)[n+]1OS(=O)(=O)[O-] |  |  | inactive | inactive
CCCN(C/C=C/I)C1CCc2cccc(O)c2C1 (centres undefined) |  |  | inactive | inactive
COc1ccc(CCCOC(Cn2ccnc2)c2ccc(OC)cc2)cc1 (centres undefined) |  |  | inactive | inactive

Compound | activity change, negative = inhibition [1] | activity change, negative = inhibition [2] | Potency [1] | Potency [2]
CCCC1OC2CC3C4CCC5=CC(=O)C=CC5(C)C4C(O)CC3(C)C2(C(=O)CO)O1 (centres undefined) |  |  | inactive | inactive
CC(C)C[C@H](NC(=O)[C@H](CCCCN)NC(=O)[C@H](CCCNC(=N)N)NC(=O)[C@H](C)NC(=O)[C@H](CO)NC(=O)[C@H](CCCCN)NC(=O)[C@H](CCCNC(=N)N)NC(=O)[C@H](C)NC(=O)CNC(=O)[C@@H](NC(=O)[C@H](Cc1ccccc1)NC(=O)CNC(=O)CNC(=O)[C@@H](N)Cc1ccccc1)[C@H](C)O)C(=O)N[C@@H](C)C(=O)N[C@@H](CC(N)=O)C(=O)N[C@@H](CCC(N)=O)C(=O)O | -13.5% [at 6.83 µM] | 13.9% [at 3.88 µM] |  | 
CN1C/C(=C/c2ccc(B(O)O)cc2)C(=O)/C(=C/c2ccc(B(O)O)cc2)C1 |  |  | inactive | inactive
CCCCCCCCCCC/C=C\C/C=C\CCCC(=O)O | 7.9% [at 6.83 µM] | -21.5% [at 3.88 µM] |  | 
CC[C@@H](C)[C@@H](CO[C@@H](Cc1ccccc1)C(=O)N[C@@H](CCS(C)(=O)=O)C(=O)OC(C)C)NC[C@@H](N)CS |  |  | inactive | inactive
CNc1ncnc2c1ncn2[C@H]1C[C@H](O)[C@@H](CO)O1 |  |  | inactive | inactive
CC(N)(C(=O)O)c1ccc(-c2nn[nH]n2)cc1 (centres undefined) |  |  | inactive | inactive
C1CCC(NC(=NC2C3CC4CC(C3)CC2C4)N2CCOCC2)CC1 (centres undefined) |  |  | inactive | inactive
O=c1ccn([C@@H]2O[C@H](COP(=O)(O)OP(=O)(O)OP(=O)(O)O)[C@@H](O)[C@H]2O)c(=O)[nH]1 |  |  | inactive | inactive
CCCCCCCCCCCCCCCCOCC(CO)OC (centres undefined) | 21.3% [at 6.83 µM] | -17.7% [at 3.88 µM] |  | 
Cc1ccc2c(c1)C(=O)C1(O)CCN(c3ccccc3)C1=N2 (centres undefined) |  |  | inactive | inactive
CSCC[C@@H](N)C(=O)O |  |  | inactive | inactive
O=c1nc2ccccc2c2n1CC(CN1CCN(c3ccccc3)CC1)N2 (centres undefined) |  |  | inactive | inactive
CC(C)C(NS(=O)(=O)c1ccc(-c2ccc(Br)cc2)cc1)C(=O)O (centres undefined) |  |  | inactive | inactive
CCCCC/C=C\C/C=C\C/C=C\C=C\[C@@H](O)CCCC(=O)O | 0.663% [at 0.59 µM] | -9.05% [at 0.478 µM] |  | 
NS(=O)(=O)c1nn2cc(-c3ccccc3)nc2s1 |  |  | inactive | inactive
CNC(=S)NCCCCc1cnc[nH]1 |  |  | inactive | inactive
CC(=O)NC1C(OC2OC(CC(O)C3OC([N+]4=CCC(=O)NC4=O)C(O)C3O)C(O)C(O)C2NC(=O)/C=C/CCCCCCCCC(C)C)OC(CO)C(O)C1O (centres undefined) |  |  | inactive | 1 µM (active)
CO[C@H]1C[C@@H]2CC[C@@H](C)[C@@](O)(O2)C(=O)C(=O)N2CCCC[C@H]2C(=O)O[C@H](C(C)C[C@H]2CC[C@@H](O)[C@H](OC)C2)CC(=O)[C@H](C)/C=C(\C)[C@@H](O)[C@@H](OC)C(=O)[C@H](C)C[C@H](C)/C=C/C=C/C=C/1C (some centres undefined) |  |  | inactive | inactive
C[C@@H](O)CNC(C)(C)CC(=O)N[C@@H]1CCc2ccccc2N(Cc2ccc(-c3ccccc3-c3nn[nH]n3)cc2)C1=O |  |  | inactive | inactive
[C-]#[N+]c1cc(-c2ccncc2)c(C)[nH]c1=O |  |  | inactive | inactive
COc1c(O)c2c(=O)cc(OC)c3c4c(OC)cc(=O)c5c(O)c(OC)c(C[C@@H](C)OC(=O)c6ccccc6)c(c(c1C[C@@H](C)OC(=O)Oc1ccc(O)cc1)c23)c54 | 10.7% [at 4.99 µM] | 121% [at 3.88 µM] |  | 
C[C@@]12CCC[C@H]1C1CC[C@H]3C[C@H](O)CC[C@]3(C)C1CC2 (some centres undefined) |  |  | inactive | inactive
CCCCC/C=C\C=C\[C@H](O)CCCCCCCC(=O)O | 19.3% [at 0.59 µM] | 2.02% [at 0.478 µM] |  | 
Cn1cnc2c(ncn2[C@@H]2O[C@H](CO)[C@@H](O)[C@H]2O)c1=N |  |  | inactive | inactive
